Measurements as given in PubChem BioAssay AID1159580 (chemical genetic matrix, 2015).
Where “and” joins values, the source holds several entries; their conditions need not be identical. Equal values may be shown once. In all, about 5,500 compounds went through this assay and about 2,000 (36%) were called active. Another 18% or so got no clear call; they are omitted. Cut-off read from the data, not from the text of the source: active = normalized growth mostly below about 0.91 (no sharp cut-off); inconclusive = no clear call, values can overlap the other calls; inactive = mostly above about 0.92. The list shows a part of the results.

Experiment: chemical genetic growth profiling, strain panel (AID 1159580);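 note: tested at 20 µM; growth read once vehicle control cultures reached saturation at 30 °C; 1 = growth at the plate median or of vehicle wells; lower values mean less growth of the strain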
Settings: S. cerevisiae deletion strains, growth OD

Measured: normalized growth

CC(C)(C)NCC(O)c1cc(O)cc(O)c1 (stereo not drawn)
inactive: locus YAL013W, strain DEP1, hits give low values 1 | locus YAL021C, strain ccr4, hits give low values 0.975 | locus YAL026C, strain drs2, hits give low values 0.979 | locus YAL030W, strain snc1, hits give low values 0.98 | locus YAL040C, strain CLN3, hits give low values 0.976 | locus YBL061C, strain skt5, hits give low values 0.963 | locus YBR009C, strain hhf1, hits give low values 1.01 | locus YBR021W, strain FUR4, hits give low values 1 | locus YBR023C, strain chs3, hits give low values 0.972 | locus YBR171W, strain sec66, hits give low values 0.986 | locus YBR229C, strain ROT2, hits give low values 0.996 | locus YBR231C, strain swc5, hits give low values 0.997 | locus YBR279W, strain paf1, hits give low values 0.98 | locus YCL011C, strain gbp2, hits give low values 0.985 | locus YCL016C, strain dcc1, hits give low values 0.967 | locus YCL029C, strain bik1, hits give low values 0.987 | locus YCL061C, strain MRC1 (second series), hits give low values 0.988 | locus YCL069W, strain vba3, hits give low values 0.988 | locus YCR088W, strain abp1, hits give low values 0.984 | locus YDL005C, strain med2, hits give low values 0.959 | locus YDL035C, strain GPR1, hits give low values 0.994 | locus YDL040C, strain nat1, hits give low values 0.973 | locus YDL074C, strain BRE1, hits give low values 1.02 | locus YDL101C, strain DUN1, hits give low values 0.987 | locus YDL134C, strain PPH21, hits give low values 1 | locus YDL192W, strain arf1, hits give low values 0.971 | locus YDR001C, strain nth1, hits give low values 0.982 | locus YDR069C, strain doa4, hits give low values 0.993 | locus YDR101C, strain arx1, hits give low values 0.977 | locus YDR137W, strain rgp1, hits give low values 0.962 | locus YDR159W, strain sac3, hits give low values 0.983 | locus YDR162C, strain NBP2, hits give low values 0.995 | locus YDR195W, strain ref2 0.998 | locus YDR297W, strain sur2, hits give low values 0.99 | locus YDR318W, strain mcm21, hits give low values 0.979 | locus YDR334W, strain swr1, hits give low values 0.964 | locus YDR335W, strain msn5, hits give low values 0.984 | locus YDR363W, strain ESC2, hits give low values 0.957 | locus YDR388W, hits give low values 0.988 | locus YDR392W, strain spt3, hits give low values 0.883 | locus YDR502C, strain sam2, hits give low values 0.978 | locus YEL003W, strain gim4, hits give low values 0.992 | locus YEL037C, strain rad23, hits give low values 0.972 | locus YEL061C, strain CIN8 (second series), hits give low values 0.977 | locus YEL061C, strain CIN8, hits give low values 0.994 | locus YER002W, strain NOP16, hits give low values 1.01 | locus YER015W, strain faa2, hits give low values 0.987 | locus YER016W, strain bim1, hits give low values 0.946 | locus YER110C, hits give low values 0.97 | locus YER111C, strain swi4, hits give low values 0.967 | locus YER155C, strain BEM2 (second series), hits give low values 0.975 | locus YER155C, strain BEM2, hits give low values 0.991 | locus YER167W, strain BCK2, hits give low values 0.993 | locus YFR010W, strain ubp6, hits give low values 0.999 | locus YGL078C, strain dbp3, hits give low values 0.981 | locus YGL086W, strain mad1, hits give low values 0.987 | locus YGL167C, strain pmr1, hits give low values 0.986 | locus YGL173C, strain kem1, hits give low values 0.971 | locus YGL227W, strain vid30, hits give low values 0.98 | locus YGL240W, strain doc1, hits give low values 1.02 | locus YGL248W, strain PDE1, hits give low values 0.999 | locus YGL253W, strain hxk2, hits give low values 0.962 | locus YGR078C, strain PAC10, hits give low values 0.993 | locus YGR135W, strain pre9, hits give low values 0.982 | locus YGR229C, strain SMI1, hits give low values 0.972 | locus YGR252W, strain gcn5, hits give low values 1.15 | locus YHR013C, strain ard1, hits give low values 0.955 | locus YHR027C, strain rpn1, hits give low values 0.993 | locus YHR030C, strain SLT2, hits give low values 0.981 and 0.948 | locus YHR079C, strain IRE1 (second series), hits give low values 0.981 | locus YHR079C, strain IRE1, hits give low values 0.974 | locus YHR094C, strain hxt1, hits give low values 0.975 | locus YHR129C, strain ARP1, hits give low values 1 | locus YHR142W, strain chs7, hits give low values 0.973 | locus YHR200W, strain rpn10, hits give low values 0.987 | locus YIL066C, strain RNR3, hits give low values 0.994 | locus YIL073C, strain SPO22, hits give low values 0.938 | locus YIL125W, strain kgd1, hits give low values 0.958 | locus YIR030C, strain dcg1, hits give low values 0.992 | locus YJL092W, strain hpr5, hits give low values 0.99 | locus YJL095W, strain BCK1 (second series), hits give low values 1 | locus YJL095W, strain BCK1, hits give low values 1.01 and 0.964 | locus YJL115W, strain asf1, hits give low values 1 | locus YJL129C, strain trk1, hits give low values 0.934 | locus YJL134W, strain LCB3, hits give low values 0.987 | locus YJL154C, strain vps35, hits give low values 0.974 | locus YJL164C, strain tpk1, hits give low values 1 | locus YJL166W, strain qcr8, hits give low values 1.02 | locus YJL168C, strain set2, hits give low values 0.984 | locus YJL187C, strain SWE1 (second series), hits give low values 0.976 | locus YJR043C, strain POL32, hits give low values 1 | locus YJR066W, strain TOR1, hits give low values 0.916 | locus YJR075W, strain HOC1, hits give low values 0.98
